Source: PubChem (National Center for Advancing Translational Sciences (NCATS))
Sampled rows, rich in hits. Any-hit rate of the full collection: about 1.9%.
LDHA block – qHTS assay for inhibitors of human lactate dehydrogenase. purified LDHA, NADH/diaphorase-resazurin fluorescence; active compounds read low. activity change, % (values are at about 110 or 230 µM). AID 1347041, 2019. 480,000 compounds, 0.15% hits; in the data active = activity change below about -30%; inconclusive = mostly about -25% to -30%;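 also: plate controls were DMSO wells for no effect and wells without enzyme for full effect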
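Human LDH5 (2 nM) was incubated with 0.06 mM NADH and 0.2 mM pyruvate for 5 min at room temperature in Tris pH 7.4. Remaining NADH was coupled through diaphorase/resazurin, and resorufin fluorescence was read at 0 and 20 min.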
Abeta rescue – qHTS for compounds that reverse cellular toxicity of Amyloid beta (A-beta) peptide in yeast: Primary Screen; yeast expressing A-beta42, growth rescue, OD600, 48 h; response scale: 0% DMSO, 100% iron-clioquinol control; Potency, µM (titrated, usually from 46.1 µM), actives largely listed as activators; 410,000 compounds, 0.063% hits; also: potency is read from the fitted curve at half-maximal effect; nearly all actives have a fitted effect of over 55% in size
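Yeast growth medium received pinned compounds, then yeast cells expressing toxic A-beta were added; plates incubated at 30 C for 48 hr. Growth read as absorbance at 600 nm, normalized to DMSO and equimolar FeCl3 plus clioquinol controls.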
aSyn rescue – qHTS of alpha-syn Inhibitors | Yeast expressing alpha-synuclein, growth rescue, BacTiter-Glo, 24 h | Potency, µM (highest dose often 46.1 µM), for the others: at the top dose growth rescue (activation), actives largely listed as activators | 370,000 compounds, 0.14% hits | AID 652106, 2013; also: potency is read from the fitted curve at half-maximal effect; % of control where 0% means no effect; nearly all actives have a fitted effect of over 65% in size
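Galactose-induced alpha-syn yeast (OD600=0.02, raffinose-pregrown) + pinned cpd, 24 hr, 30 deg C; growth by BacTiter-Glo luminescence. Growth restoration scores as activation.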
TDP43 rescue – qHTS of TDP-43 Inhibitors; TDP-43 expressing yeast growth rescue, BacTiter-Glo, 24 h; 410,000 compounds, 1.8% hits; Potency, µM (series often up to 46.1 µM), for the others: at the top dose growth rescue (activation), most hits filed as activators; also: potency is read from the fitted curve at half-maximal effect; % of control where 0% means no effect; nearly all actives have a fitted effect of over 50% in size
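Growth rescue of TDP-43-toxic yeast measured as ATP luminescence (BacTiter-Glo). Cells grown to mid-log in raffinose, induced in galactose at OD600=0.02, exposed to compound 24 hr at 30 deg C.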
PTHR1 agonist – qHTS for PTHR1 Agonists: Primary Screen; Parathyroid hormone/parathyroid hormone-related peptide receptor (Homo sapiens), Q03431; 410,000 compounds, 0.075% hits; HEK293 GP2 PTHR1 cells, GloSensor cAMP luminescence, 1 h; Potency, µM (titrated, usually from 115 µM), for the others: at the highest dose activation, most hits filed as activators; AID 743266, 2014; also: potency is read from the fitted curve at half-maximal effect; nearly all actives have a fitted effect of over 55% in size
Target sequence (Q03431 whole entry, looked up): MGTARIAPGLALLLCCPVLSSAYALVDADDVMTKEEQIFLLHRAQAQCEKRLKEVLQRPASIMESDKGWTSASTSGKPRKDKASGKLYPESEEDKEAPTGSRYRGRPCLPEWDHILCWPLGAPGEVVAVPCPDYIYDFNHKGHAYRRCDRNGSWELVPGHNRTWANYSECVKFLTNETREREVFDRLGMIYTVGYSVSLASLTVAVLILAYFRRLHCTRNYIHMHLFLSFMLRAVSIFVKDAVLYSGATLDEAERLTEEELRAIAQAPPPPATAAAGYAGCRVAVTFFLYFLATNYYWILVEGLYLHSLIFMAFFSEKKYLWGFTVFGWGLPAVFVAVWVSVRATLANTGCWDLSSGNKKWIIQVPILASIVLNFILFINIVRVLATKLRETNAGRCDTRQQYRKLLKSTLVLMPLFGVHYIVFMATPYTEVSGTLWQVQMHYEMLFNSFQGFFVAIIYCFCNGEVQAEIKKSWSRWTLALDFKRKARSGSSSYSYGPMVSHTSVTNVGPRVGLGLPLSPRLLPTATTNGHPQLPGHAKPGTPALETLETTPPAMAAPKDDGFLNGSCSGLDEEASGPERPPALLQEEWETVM
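HEK-293-derived GP2 cells expressing PTHR1 and a GloSensor cAMP reporter, 3,000/well, plated overnight, given luciferin plus IBMX (each 0.5 mM as added) for 1 h at 37 °C, then compound for 1 h at 37 °C. Luminescence was read after 15 min at room temperature.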
FUS yeast rescue – qHTS for Suppressors of FUS Proteinopathy: Primary screen using FUS-linked yeast assay; S. cerevisiae FUS-expressing, growth rescue, OD600, 24 h; Potency, µM (titrated, usually from 76.6 µM), hits mostly activators; 390,000 compounds, 0.24% hits; AID 1347120, 2019;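 also: potency is read from the fitted curve at half-maximal effect; plate controls were DMSO vehicle for no effect and reference control for full effect; nearly all actives have a fitted effect of over 55% in size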
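Steps: raffinose overnight preculture; dilution to OD 0.005 in 2% galactose minimal medium; compound addition (concentration series); 24hr at 30C, 99% humidity; absorbance read at 600 nm.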
Active calls of the source: *; [ ] = another dose, or the depositor's remark. Unless noted, calls follow the shape of the dose curve; as a rule, active = well fitted curve in the direction sought with a large enough effect; inconclusive = small, poorly fitted or top-dose-only effect, or another doubt; inactive = no such curve, though single readings can be large; an effect the other way counts as inactive or inconclusive.

Results for O=C(NCCc1ccc(Cl)cc1)c1nnc(Cc2ccc(Cl)cc2)o1 ?
LDHA block: -14; Abeta rescue: inactive; aSyn rescue: -6%; TDP43 rescue: 11%; PTHR1 agonist: inactive; FUS yeast rescue: inactive

Results for S=C1NCN(Cc2ccco2)CN1CCc1ccccc1 ?
LDHA block: 0; Abeta rescue: 14µM*; aSyn rescue: 3%; TDP43 rescue: inconclusive; PTHR1 agonist: inactive; FUS yeast rescue: inactive

How did O=C1NC2(CCc3ccccc3C2)C(=O)N1CCOc1cccc(Cl)c1 (stereo not given) do in these assays?
LDHA block: -3; Abeta rescue: inconclusive; aSyn rescue: 15%; TDP43 rescue: 20µM*; PTHR1 agonist: -35%; FUS yeast rescue: inactive

How did O=C(NCc1ccc(F)cc1)c1cc2cccc3c2n1CCS3 do in these assays?
LDHA block: -2; Abeta rescue: inactive; TDP43 rescue: 14µM*; PTHR1 agonist: -37%; FUS yeast rescue: inactive

How did Fc1ccc(OCc2nc(CSc3ncc(-c4ccc(F)cc4)o3)cs2)cc1 do in these assays?
LDHA block: -18

What do the screens show for `CC1(C)SC2c3ccccc3C(=O)N2[C@@H]1C(=O)NC1CCCC1` (stereo not given in full)?
LDHA block: 0; Abeta rescue: inactive; aSyn rescue: -8%; TDP43 rescue: 1%; PTHR1 agonist: -4%; FUS yeast rescue: inactive

Results for CC(C)(C)C(=O)Nc1cc(-c2cccc(Br)c2)nn1-c1ccccc1 ?
LDHA block: 5; Abeta rescue: inactive; TDP43 rescue: 22µM*; PTHR1 agonist: inactive; FUS yeast rescue: inactive

How did CC(=O)N1CCN(C(=O)c2cc3ccccc3o2)CC1 do in these assays?
LDHA block: -8; Abeta rescue: inactive; aSyn rescue: -3%; TDP43 rescue: -9%; PTHR1 agonist: inactive; FUS yeast rescue: inactive

What do the screens show for `COc1cc(/C=C(/C#N)c2ccccn2)cc(OC)c1OC(F)F`?
LDHA block: 4

How did CC(C)CNC(=O)c1cc(-c2ccccc2F)no1 do in these assays?
LDHA block: -10

How did O=C(/C=C/c1ccc2c(c1)OCO2)c1ccc(O)cc1O do in these assays?
LDHA block: 2; Abeta rescue: inactive; aSyn rescue: -28%; TDP43 rescue: 8.9µM*; PTHR1 agonist: -14%; FUS yeast rescue: inactive

Results for Clc1cccc(Nc2nc(-c3ccncc3)cs2)c1 ?
LDHA block: -2; Abeta rescue: inactive; aSyn rescue: 3%; TDP43 rescue: 13µM*; PTHR1 agonist: -21%; FUS yeast rescue: inactive

Results for Brc1ccc(OCc2nc(-c3ccccn3)n[nH]2)cc1 ?
LDHA block: -6; Abeta rescue: inactive; aSyn rescue: inconclusive; TDP43 rescue: 16µM*; PTHR1 agonist: -7%; FUS yeast rescue: inactive

How did CCOc1ccc(C(C)(C)CC)cc1-c1csc(N)n1 do in these assays?
LDHA block: 5

How did CCCCCCOC(=O)c1ccc(N)cc1 do in these assays?
LDHA block: 1; Abeta rescue: inactive; aSyn rescue: 2%; TDP43 rescue: 13µM*; PTHR1 agonist: -3%; FUS yeast rescue: inactive

What do the screens show for `COc1ccc(CN2C(=O)NC3(CCCCC3)C2=O)cc1F`?
LDHA block: 0; Abeta rescue: inactive; aSyn rescue: 4%; TDP43 rescue: 22%; PTHR1 agonist: -8%[57.5 µM]; FUS yeast rescue: inactive

What do the screens show for `Cc1nc2ccccc2nc1OCc1cccc(Cl)c1`?
LDHA block: -7; Abeta rescue: inactive; aSyn rescue: 5%; TDP43 rescue: 13µM*; PTHR1 agonist: -17%; FUS yeast rescue: inactive

Results for CCOC(=O)c1oc2ccccc2c1COC(=O)CNC(=O)c1ccc2c(c1)OCO2 ?
LDHA block: -20

How did Cc1ccc(C(=O)Nc2ccccc2)cc1S(=O)(=O)Nc1ccc(Br)cc1 do in these assays?
LDHA block: -1; Abeta rescue: inactive; TDP43 rescue: 13µM*; PTHR1 agonist: -25%; FUS yeast rescue: inactive

How did N#Cc1c(-c2ccc(F)cc2)cc(-c2ccccc2)nc1SCC(=O)NCC(=O)O do in these assays?
LDHA block: -80*; Abeta rescue: inactive; aSyn rescue: 7%; TDP43 rescue: 13%; PTHR1 agonist: -31%; FUS yeast rescue: inactive

What do the screens show for `Cc1cccc(C(=O)NC(=S)NNC(=O)c2ccc(Cl)cc2)c1`?
LDHA block: -3; Abeta rescue: 3.2µM*; aSyn rescue: inconclusive; TDP43 rescue: inconclusive; PTHR1 agonist: -10%

What do the screens show for `CC1(C)CN(c2ccc(Br)cc2)C(=O)[C@H]1CC(=O)Nc1ccccc1`?
LDHA block: -2; Abeta rescue: inactive; aSyn rescue: 12%; TDP43 rescue: 18µM*; PTHR1 agonist: -49%; FUS yeast rescue: inactive

What do the screens show for `Cc1ccccc1Nc1c(-c2ccccn2)nc2c(C)cccn12`?
LDHA block: -13; Abeta rescue: 11µM*; aSyn rescue: -10%; TDP43 rescue: -9%; PTHR1 agonist: -20%; FUS yeast rescue: inactive

Results for Cc1ccc(NC(=O)C2CCN(c3cnc4ccccc4n3)CC2)cc1F ?
LDHA block: -1

Results for COc1ccc2oc(C(=O)N3CCCc4ccccc43)c(C)c2c1 ?
LDHA block: 2; Abeta rescue: inactive; aSyn rescue: -15%; TDP43 rescue: 16µM*; PTHR1 agonist: -5%; FUS yeast rescue: inactive

Results for CCC(C(=O)Nc1c(C)cc(C)cc1C)n1c2ccccc2c2nc(=O)cc(C)n21 (stereo not given) ?
LDHA block: 4
